Test results published in the supplement of paper PMC3334620.
Over roughly 33,000 sequences, “E-score (-0.5 to 0.5)” has its median near -0.053; the highest 2% begin near 0.37. The entries come from a sample that favours the highest values as a whole.

target: Hap1 (UniProt P0CE41); test: PBM E-score (8-mer binding enrichment) (E-score (-0.5 to 0.5)); higher = stronger / more preferred TF binding; conditions: protein concentration: 200 nM; construct: GST-DNA-binding domain
In short: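 E-scores (a modified Wilcoxon-Mann-Whitney statistic) were assigned by the Universal PBM Analysis Suite to every ungapped eight-base word pooled with its reverse complement. The input came from universal all-10-mer Agilent arrays made double-stranded by primer extension and probed with GST-tagged yeast transcription factors at about 100-200 nM. Fluorescent anti-GST detected bound protein, and masliner normalised the scans.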

Chain of UniProt P0CE41 (P0CE41 whole entry, the tested form may be a part): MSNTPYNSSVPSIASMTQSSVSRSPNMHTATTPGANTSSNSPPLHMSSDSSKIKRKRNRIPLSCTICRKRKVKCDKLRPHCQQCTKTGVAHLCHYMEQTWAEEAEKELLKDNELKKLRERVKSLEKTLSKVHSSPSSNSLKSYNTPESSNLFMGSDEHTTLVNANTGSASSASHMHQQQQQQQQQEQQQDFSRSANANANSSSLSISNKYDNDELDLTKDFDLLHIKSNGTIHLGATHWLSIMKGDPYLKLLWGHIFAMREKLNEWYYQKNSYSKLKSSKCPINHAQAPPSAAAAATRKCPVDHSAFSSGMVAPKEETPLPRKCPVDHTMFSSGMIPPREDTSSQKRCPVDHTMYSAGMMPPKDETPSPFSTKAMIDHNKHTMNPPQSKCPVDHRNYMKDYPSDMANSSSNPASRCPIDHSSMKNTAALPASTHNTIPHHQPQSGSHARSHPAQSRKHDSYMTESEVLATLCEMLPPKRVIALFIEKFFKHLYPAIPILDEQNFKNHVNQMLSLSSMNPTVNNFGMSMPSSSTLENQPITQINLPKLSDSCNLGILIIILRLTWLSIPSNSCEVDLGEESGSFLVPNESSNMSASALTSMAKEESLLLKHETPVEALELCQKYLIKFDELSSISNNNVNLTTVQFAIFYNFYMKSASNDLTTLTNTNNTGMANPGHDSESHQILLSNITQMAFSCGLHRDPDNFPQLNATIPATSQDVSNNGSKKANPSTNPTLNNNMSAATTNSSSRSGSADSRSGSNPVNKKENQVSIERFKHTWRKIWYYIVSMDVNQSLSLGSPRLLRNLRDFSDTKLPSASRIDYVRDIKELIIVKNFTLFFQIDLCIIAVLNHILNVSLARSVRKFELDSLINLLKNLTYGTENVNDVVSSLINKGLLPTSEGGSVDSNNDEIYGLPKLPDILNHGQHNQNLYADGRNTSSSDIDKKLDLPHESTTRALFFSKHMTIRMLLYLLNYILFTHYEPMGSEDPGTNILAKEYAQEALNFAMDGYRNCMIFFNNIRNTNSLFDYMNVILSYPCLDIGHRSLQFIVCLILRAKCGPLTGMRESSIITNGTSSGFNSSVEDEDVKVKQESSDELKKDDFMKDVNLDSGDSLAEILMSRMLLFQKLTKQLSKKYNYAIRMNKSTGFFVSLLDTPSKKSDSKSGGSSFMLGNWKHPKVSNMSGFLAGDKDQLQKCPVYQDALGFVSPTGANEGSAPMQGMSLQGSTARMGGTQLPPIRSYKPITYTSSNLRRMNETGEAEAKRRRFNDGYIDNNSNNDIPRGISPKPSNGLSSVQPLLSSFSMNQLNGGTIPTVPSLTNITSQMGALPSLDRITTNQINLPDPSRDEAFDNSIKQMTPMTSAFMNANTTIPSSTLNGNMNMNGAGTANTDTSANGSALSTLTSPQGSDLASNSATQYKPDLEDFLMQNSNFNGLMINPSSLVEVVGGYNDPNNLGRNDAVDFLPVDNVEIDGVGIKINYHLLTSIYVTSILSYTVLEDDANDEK

Sequence	PBM E-score
GAGAGAGA	-0.0161
CAGATTGA	-0.0798
AGGGATTA	-0.136
AGATTATA	-0.0616
GCGGAGAC	0.348
CCGCGGTA	0.303
TAGCACTA	-0.326
CCTCGGCC	0.346
AAACCCCA	-0.134
ACATTTAA	-0.0555
ATTCAAAG	-0.213
GCCCGATA	0.423
GCGGTGGA	0.0678
CGCCGACA	0.215
AGATATCG	0.315
GGGAATAA	0.396
AACGGCCA	0.183
ACTCCGAA	0.397
CTACCGGC	0.29
GAACACGA	-0.0354
CTCAGGAA	-0.108
ACGTCCAA	-0.0855

Sequence	PBM E-score
CCGAAAGA	0.319
CTAACGTC	0.00466
ATACGGAT	0.204
CCCGTTAA	0.297
CTCAGTTC	-0.241
GTCGGACA	0.347
CCCGGGCA	0.376
AAACGGGA	0.217
AAACTGCC	-0.0803
CGGATCCA	0.318
CTGGACAA	-0.215
ATCTGGCG	0.0049
GGGATAGA	-0.0284
GAGAGATA	0.0119
CGATCTGC	0.156
ATGGACGA	0.0824
CGGATAAA	0.381
ATCTCCCC	0.0474
AATTCCGG	0.451
CGCTCACG	0.118
CACCACAA	-0.117
CAGTTTGG	-0.204

Sequence	PBM E-score
AGAGCGAT	0.0667
CCAACTGA	-0.324
AATCCGTC	0.232
ATCAGTGC	-0.212
AATATCCG	0.414
AGTCCGAA	0.416
AAGTCGAG	-0.359
CGGACAAG	0.357
AACGGACT	0.337
GAAGGTCC	0.0808
CGGATCTA	0.404
CCCGACCC	0.167
ACACGGAT	0.209
AATAGCAT	-0.0964
CGGCTTTA	0.464
AGTTATCA	-0.0683
GACTCCGA	0.301
AGGTCCCA	-0.174
ATATCGGA	0.439
TATGTACA	-0.124
ATCACCGC	0.234
AGCCCTTA	-0.128

Sequence	PBM E-score
GCCCGAAC	0.298
CCCGGGGA	0.359
AAGTCCGT	0.417
ACAATCCC	0.254
ACCCGTAC	0.0493
CACTGGAA	-0.275
AAGCCGGT	0.332
AGAAATAA	0.0188
GTCACGGA	0.371
AATCGCCC	0.0407
CCTTGAAC	-0.1
CAAATCCG	0.344
GCCGGCGA	0.364
GCCCGGGA	0.316
AGCCGAAC	0.227
ACGATACA	-0.216
CCGGGAAA	0.338
CATCGGCA	0.266
CCCGGACC	0.361
GTCCACTA	-0.102
CCTCGGCA	0.294
CGTCCGGC	0.41

Sequence	PBM E-score
ATATCCGG	0.452
CCCGGAGC	0.354
GGCCGGAA	0.363
GGATACAC	0.132
ATTACCGG	0.434
CGATTCAA	-0.0364
ATCCGCCA	0.181
TCCGGGAA	0.376
GGTTCCGA	0.279
CACCATCC	0.0474
CTACTCCA	-0.0772
AAAATCCC	0.0176
GGTAACAA	0.13
CCGACCGA	0.422
CTACCATA	-0.191
CGTGATAA	-0.0733
CACCAATC	-0.0582
AGCGATAG	0.119
ACATCCGA	0.382
TCGATAAA	0.146
